Data on eight compounds can be found in ChEMBL document CHEMBL3988442, “University of Dundee, Small-Polar-MMV Screening Library” (2021).

Holding throughout (parameters): scale not given: direction of the effect not stated beside the values
Test [1] concerns the target Protein translocase subunit SecA (Escherichia coli (strain K12)) (UniProt P10408). As to the kind of experiment: Assay to Identify E. coli SecA ATPase Inhibitors. It counts as functional. Particulars: 30 µM.
Test [2] deals with T1, Ubiquitin-activating enzyme e1, putative (Leishmania donovani (strain BPK282A1)) (UniProt E9BSI1).
T1 sequence (whole entry): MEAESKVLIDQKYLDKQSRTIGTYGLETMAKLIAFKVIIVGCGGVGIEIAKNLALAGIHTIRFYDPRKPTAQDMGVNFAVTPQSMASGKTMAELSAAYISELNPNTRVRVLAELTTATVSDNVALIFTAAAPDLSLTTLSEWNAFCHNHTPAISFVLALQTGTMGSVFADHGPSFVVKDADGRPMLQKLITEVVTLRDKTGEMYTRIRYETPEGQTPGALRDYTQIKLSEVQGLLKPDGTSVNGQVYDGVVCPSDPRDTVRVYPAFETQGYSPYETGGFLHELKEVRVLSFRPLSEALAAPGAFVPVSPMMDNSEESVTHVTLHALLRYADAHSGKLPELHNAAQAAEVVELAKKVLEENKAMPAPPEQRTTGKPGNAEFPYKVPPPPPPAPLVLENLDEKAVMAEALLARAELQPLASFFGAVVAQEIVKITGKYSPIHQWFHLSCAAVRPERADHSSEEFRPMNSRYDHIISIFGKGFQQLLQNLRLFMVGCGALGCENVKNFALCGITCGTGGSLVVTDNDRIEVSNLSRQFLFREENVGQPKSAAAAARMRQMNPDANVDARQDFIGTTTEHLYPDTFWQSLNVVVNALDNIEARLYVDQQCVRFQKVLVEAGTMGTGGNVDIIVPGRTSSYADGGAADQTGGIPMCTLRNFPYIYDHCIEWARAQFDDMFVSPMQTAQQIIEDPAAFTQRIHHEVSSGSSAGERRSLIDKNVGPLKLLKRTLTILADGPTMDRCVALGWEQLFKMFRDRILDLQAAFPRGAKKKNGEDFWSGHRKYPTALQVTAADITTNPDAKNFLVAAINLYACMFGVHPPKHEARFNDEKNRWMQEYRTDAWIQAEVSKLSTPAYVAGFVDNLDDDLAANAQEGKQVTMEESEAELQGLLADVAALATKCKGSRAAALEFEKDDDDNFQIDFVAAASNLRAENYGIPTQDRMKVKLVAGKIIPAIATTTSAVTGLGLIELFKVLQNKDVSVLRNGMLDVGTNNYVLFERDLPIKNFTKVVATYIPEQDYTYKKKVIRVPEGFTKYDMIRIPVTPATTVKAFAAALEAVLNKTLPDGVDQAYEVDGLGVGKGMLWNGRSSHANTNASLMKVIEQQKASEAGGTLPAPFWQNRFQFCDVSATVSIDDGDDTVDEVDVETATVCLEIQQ
Put plainly: Leishmania donovani Ubiquitin Activating Enzyme (LdE1). It counts as functional. Particulars: 30 µM.

The target of test [3] is AMP-activated protein kinase, AMPK (Homo sapiens) (UniProt P54646+O43741+P54619+Q9UGJ0+Q9Y478+Q13131+Q9UGI9). As to the kind of experiment: AMP-dependent Kinase enzyme assay. An in vitro enzyme assay that detects ADP turnover that is directly proportional to AMPK activity. This uses naive AMPK that is activated during the assay with MK-8722. It counts as functional. Particulars: 30 µM.

Test [4] deals with Sialic acid-binding Ig-like lectin 9 (Homo sapiens) (UniProt Q9Y336). As to the kind of experiment: Hs-Siglec9 ALPHAscreen SOP 20170721. The note with it: 10 µM.
Sequence of Sialic acid-binding Ig-like lectin 9 (Homo sapiens) (Q9Y336 whole entry): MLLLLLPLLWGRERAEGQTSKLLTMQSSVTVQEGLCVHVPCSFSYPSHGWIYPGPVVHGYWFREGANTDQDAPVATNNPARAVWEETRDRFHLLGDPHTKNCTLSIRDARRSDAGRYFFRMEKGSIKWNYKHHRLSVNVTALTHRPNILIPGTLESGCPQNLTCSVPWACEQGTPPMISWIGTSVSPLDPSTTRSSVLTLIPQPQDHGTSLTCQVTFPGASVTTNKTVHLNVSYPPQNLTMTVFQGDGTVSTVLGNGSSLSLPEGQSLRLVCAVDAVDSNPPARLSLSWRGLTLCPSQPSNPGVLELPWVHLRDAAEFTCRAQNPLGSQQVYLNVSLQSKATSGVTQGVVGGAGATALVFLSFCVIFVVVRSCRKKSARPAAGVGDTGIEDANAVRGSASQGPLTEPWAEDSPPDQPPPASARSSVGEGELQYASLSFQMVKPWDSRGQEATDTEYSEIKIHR
A further test relates to Trypanosoma cruzi. Put plainly: Trypanosoma cruzi phosphomannomutase and mannose-1-phosphate guanylyltransferase assay. In kind it is functional. The note with it: 10 µM.
Test [5] has as its target T2, Arginase-2, mitochondrial (Homo sapiens) (UniProt P78540).
T2 sequence (whole entry): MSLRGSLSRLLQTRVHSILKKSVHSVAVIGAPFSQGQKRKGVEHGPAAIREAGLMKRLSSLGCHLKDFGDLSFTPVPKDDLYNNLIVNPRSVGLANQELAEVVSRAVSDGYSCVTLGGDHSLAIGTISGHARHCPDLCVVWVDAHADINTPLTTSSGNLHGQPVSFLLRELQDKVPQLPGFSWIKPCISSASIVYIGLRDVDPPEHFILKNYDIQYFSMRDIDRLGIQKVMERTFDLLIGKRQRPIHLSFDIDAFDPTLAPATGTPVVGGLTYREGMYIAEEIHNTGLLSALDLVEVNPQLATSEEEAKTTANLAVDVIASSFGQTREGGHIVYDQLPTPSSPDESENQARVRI
Put plainly: in vitro enzyme assay to detect the production of urea directly proportional to the activity of Arginase II. Further: in the data most compounds retested in dose-response had high values. In kind it is functional. Particulars: 33.3 µM.

Test [6] has as its target T3, Proteasome subunit beta (Trypanosoma cruzi) (UniProt O96673).
T3 sequence (whole entry): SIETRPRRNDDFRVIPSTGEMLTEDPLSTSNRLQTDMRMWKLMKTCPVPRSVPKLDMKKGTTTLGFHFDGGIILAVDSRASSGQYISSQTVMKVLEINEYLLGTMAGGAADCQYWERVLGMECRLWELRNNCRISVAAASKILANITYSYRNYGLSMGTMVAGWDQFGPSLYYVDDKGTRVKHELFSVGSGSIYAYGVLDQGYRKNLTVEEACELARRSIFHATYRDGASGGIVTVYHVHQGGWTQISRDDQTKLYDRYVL
As to the kind of experiment: Trypanosoma cruzi proteasome chymotrypsin-like activity (TcProtChymo) assay. Further: in the data most compounds retested in dose-response had high values. In kind it is functional. The note with it: 9.37 µM.

The next test is filed under the species Homo sapiens. As to the kind of experiment: To identify inhibition of the IFN signalling (Jak-Stat) pathway via expression of an eGFP reporter gene under the control of an IFN-stimulated response element (ISRE) containing MxA promoter. It counts as functional. The note with it: 30 µM. In general terms: Reporter assays use an easily measured gene product as a stand-in for the process of interest.

Test [7] concerns the target T4, Tyrosyl-tRNA synthetase, putative (Trypanosoma cruzi (strain CL Brener)) (UniProt Q4DSP6).
T4 sequence (whole entry): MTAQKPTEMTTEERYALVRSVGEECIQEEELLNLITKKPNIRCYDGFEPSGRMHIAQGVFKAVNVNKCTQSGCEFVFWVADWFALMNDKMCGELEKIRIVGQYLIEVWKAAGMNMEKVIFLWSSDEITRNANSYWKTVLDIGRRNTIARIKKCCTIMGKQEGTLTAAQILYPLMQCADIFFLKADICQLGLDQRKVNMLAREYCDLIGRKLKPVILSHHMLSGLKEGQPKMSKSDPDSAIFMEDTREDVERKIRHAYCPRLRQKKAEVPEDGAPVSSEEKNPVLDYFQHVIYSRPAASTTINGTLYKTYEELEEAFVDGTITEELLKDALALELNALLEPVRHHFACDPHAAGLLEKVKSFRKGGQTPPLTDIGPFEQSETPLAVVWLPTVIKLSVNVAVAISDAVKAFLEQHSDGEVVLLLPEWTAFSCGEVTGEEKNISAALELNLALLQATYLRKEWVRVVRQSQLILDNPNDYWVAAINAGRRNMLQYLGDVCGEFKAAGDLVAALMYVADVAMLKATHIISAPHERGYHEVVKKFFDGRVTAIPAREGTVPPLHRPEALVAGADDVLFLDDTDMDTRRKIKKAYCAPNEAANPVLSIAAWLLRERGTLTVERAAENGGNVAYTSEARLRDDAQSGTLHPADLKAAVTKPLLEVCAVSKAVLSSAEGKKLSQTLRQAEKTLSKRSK
Put plainly: Trypanosoma cruzi tyrosyl tRNA synthetase (TcYRS) _High Tyrosine SOP. Further: in the data most compounds retested in dose-response had high values. It counts as functional. The note with it: 30 µM.

The target in test [8] is T4, Tyrosyl-tRNA synthetase, putative (Trypanosoma cruzi (strain CL Brener)). As to the kind of experiment: Trypanosoma cruzi tyrosyl tRNA synthetase (TcYRS) SOP. The note with it: 30 µM. It counts as functional.
Test [9] concerns the target Chromo domain-containing protein 1 (Saccharomyces cerevisiae (strain ATCC 204508 / S288c) (Baker's yeast)) (UniProt P32657). Put plainly: ScCHD-1 Enzyme Inhibition Assay. Further: in the data most compounds retested in dose-response had high values. It counts as functional. Particulars: 30 µM.

The structures appear in SMILES notation. For some of these results: Measured potencies and affinities stand elsewhere.

Sequence of Chromo domain-containing protein 1 (Saccharomyces cerevisiae (strain ATCC 204508 / S288c) (Baker's yeast)) (P32657 whole entry, the tested form may be a part): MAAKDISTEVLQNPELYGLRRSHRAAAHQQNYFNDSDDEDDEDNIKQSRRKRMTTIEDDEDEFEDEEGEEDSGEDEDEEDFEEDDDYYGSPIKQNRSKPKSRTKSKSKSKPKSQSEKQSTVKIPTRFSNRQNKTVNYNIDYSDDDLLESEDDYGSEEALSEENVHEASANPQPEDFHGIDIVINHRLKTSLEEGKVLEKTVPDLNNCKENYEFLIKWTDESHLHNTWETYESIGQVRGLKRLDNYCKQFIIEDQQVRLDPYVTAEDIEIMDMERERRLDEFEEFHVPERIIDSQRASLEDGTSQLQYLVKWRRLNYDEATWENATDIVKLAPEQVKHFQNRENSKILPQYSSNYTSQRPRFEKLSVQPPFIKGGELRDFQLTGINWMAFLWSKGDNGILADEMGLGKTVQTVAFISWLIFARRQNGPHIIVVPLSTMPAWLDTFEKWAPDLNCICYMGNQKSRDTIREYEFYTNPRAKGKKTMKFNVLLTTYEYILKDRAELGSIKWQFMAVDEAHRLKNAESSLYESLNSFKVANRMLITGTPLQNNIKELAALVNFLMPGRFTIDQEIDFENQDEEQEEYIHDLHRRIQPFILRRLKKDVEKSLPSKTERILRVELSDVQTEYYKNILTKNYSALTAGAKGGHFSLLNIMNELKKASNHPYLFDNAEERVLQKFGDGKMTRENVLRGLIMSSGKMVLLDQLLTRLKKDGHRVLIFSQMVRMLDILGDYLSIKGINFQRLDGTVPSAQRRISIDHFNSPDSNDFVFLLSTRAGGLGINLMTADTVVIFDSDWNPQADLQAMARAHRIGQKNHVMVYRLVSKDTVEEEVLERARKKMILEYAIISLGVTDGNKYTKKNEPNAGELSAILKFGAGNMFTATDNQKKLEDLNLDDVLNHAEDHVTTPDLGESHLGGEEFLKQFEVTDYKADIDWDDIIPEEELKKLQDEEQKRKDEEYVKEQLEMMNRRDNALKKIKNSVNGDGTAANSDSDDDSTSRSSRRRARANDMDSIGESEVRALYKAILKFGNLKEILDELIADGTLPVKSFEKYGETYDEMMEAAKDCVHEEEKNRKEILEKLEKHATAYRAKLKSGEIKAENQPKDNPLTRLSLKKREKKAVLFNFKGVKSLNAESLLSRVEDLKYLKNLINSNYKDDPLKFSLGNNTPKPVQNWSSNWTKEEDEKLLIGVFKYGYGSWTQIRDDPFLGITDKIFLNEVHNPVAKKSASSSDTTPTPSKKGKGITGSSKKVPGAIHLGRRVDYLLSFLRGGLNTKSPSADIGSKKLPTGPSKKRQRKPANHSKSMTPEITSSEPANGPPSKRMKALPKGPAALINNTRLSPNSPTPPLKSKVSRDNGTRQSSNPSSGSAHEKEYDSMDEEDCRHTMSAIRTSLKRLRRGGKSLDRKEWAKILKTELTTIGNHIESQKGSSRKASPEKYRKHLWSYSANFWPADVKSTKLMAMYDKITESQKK
Sequence of Protein translocase subunit SecA (Escherichia coli (strain K12)) (P10408 whole entry): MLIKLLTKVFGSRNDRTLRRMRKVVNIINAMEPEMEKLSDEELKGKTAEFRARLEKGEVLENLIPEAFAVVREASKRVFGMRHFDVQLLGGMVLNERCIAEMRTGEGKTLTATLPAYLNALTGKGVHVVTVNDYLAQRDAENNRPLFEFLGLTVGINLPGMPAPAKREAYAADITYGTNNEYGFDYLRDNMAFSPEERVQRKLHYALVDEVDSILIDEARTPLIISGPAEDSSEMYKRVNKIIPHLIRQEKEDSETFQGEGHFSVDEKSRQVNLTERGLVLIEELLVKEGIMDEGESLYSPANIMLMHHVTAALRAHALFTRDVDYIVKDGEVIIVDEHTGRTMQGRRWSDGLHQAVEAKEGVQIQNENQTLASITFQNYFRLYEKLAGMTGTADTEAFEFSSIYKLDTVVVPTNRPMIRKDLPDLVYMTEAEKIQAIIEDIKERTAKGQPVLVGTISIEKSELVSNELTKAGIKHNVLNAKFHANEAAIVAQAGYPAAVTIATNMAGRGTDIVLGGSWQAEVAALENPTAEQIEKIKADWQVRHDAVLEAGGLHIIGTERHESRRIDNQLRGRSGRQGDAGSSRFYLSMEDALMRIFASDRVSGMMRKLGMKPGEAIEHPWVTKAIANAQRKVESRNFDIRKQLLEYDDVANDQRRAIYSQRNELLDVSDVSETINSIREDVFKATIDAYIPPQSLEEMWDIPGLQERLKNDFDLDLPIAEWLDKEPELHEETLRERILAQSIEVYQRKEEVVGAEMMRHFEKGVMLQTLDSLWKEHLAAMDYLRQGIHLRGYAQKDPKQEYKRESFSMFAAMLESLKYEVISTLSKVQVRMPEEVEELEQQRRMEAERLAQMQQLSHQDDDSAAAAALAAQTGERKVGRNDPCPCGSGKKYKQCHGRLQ

As for `Cc1ccc(C2(CN3CCCC3)CCNCC2)nc1`, the Percent Effect in [1] is -3.03%; in test [2] it was 8.11%; in test [3], -4.02%; in test [4], 3.83%; in the test with Trypanosoma cruzi it was 2.32%; in test [5] it was -2.86%. The Percent Effect in [6] was 11.6%; in the test filed under Homo sapiens it was -11.7%; in [7], 10.1%; in [8], 9.76%; in test [9], -0.82%.
For the compound `COc1cccc(CCC(=O)N2CCCC(n3cc(C)cn3)C2)c1` (stereo not drawn), the Percent Effect in test [1] is 0.219%; in [2], -3.8%; in test [3], 11.1%; in test [4], -1.76%; with Trypanosoma cruzi, -0.923%; in test [5], 9.25%. The Percent Effect in test [6] was 1.03%; in the test filed under Homo sapiens it was -7.62%; in [7] it was -5.21%; in [8], 0%; in test [9] it was -20%.
`CCc1nnc2n1CCN(C(=O)c1cc3ccc(F)cc3nc1C)C2`: the Percent Effect in test [1] is -5.47%; in test [2], 15.6%; in [3] it was 4.64%; in test [4], 3.18%; in the test with Trypanosoma cruzi, 1.12%; in test [5], -3.92%. For the same compound, the Percent Effect is 6.59% in test [6]; -1.03% in the test listed under Homo sapiens; 11.7% in test [7]; 21.9% in [8]; -6.09% in [9].
For the compound `CC(Cn1cccn1)NC(=O)CCc1ccc(S(N)(=O)=O)cc1` (stereo not drawn), the Percent Effect was -7.11% in [1]; 18.2% in test [2]; -0.578% in test [3]; 3.31% in [4]; 6.37% in the test with Trypanosoma cruzi; -2.74% in test [5]. Also, the Percent Effect is 7.03% in test [6]; 11% in the test listed under Homo sapiens; 6.67% in test [7]; 23.5% in test [8]; -9.46% in [9].
Turning to `COc1ccc(NC(=O)CCc2c(C)nc3cc(O)nn3c2C)cn1`, the Percent Effect in [1] was -3.54%; in test [2] it was 0%; in test [3], -317%; in test [4] it was 9.4%; in the test with Trypanosoma cruzi, 6.18%; in test [5] it was 0.356%. Besides, the Percent Effect is 8.62% in [6]; 25.5% in the test filed under Homo sapiens; 7.77% in test [7]; 21.9% in test [8]; -8.7% in [9].
As for `CCc1nc(CN(Cc2cccs2)CC2CCCO2)no1` (stereo not drawn), the Percent Effect in test [1] was -0.473%; in test [2] it was -11.4%; in test [3] it was 2.16%; in test [4], 0.0835%; in the test on Trypanosoma cruzi it was -0.308%; in test [5], 2.37%. The Percent Effect in test [6] is 4.29%; in the test listed under Homo sapiens it was 10.4%; in test [7], -3.12%; in [8], 5.06%; in test [9] it was 3.56%.
As to `Cc1csc(N2CCN(CCc3ccccn3)CC2C)n1` (stereo not drawn), the Percent Effect is -0.657% in test [1]; 8.22% in [2]; -7.28% in [3]; 9.14% in [4]; 6.07% in the test on Trypanosoma cruzi; -3.64% in [5]. Also, the Percent Effect in test [6] was 4.79%; in the test listed under Homo sapiens, 17.9%; in test [7] it was 4.3%; in test [8], 5%; in test [9], -1.43%.
On to `O=C(c1ccnnc1)N1CCN2C[C@H](Oc3cccc(F)c3)C[C@H]2C1`, for which the Percent Effect in test [1] is -1.92%; in test [2], 8%; in test [3], -1.06%; in [4], 6.61%; in the test on Trypanosoma cruzi, -2.7%; in test [5], -20.2%. The Percent Effect in test [6] was 1.37%; in the test filed under Homo sapiens it was -0.178%; in test [7], -2.08%; in test [8], 10%; in test [9] it was -6.63%.
